KCNQ2 inh – blocks the rat KCNQ2 potassium channel. CHO-K1 KCNQ2, FluxOR thallium flux, 20 min; stronger effect = lower value. B-score at 10 µM. 310,000 tested, 1.1% active;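 active = fluorescence ratio B-score at most minus 3 library SDs, with starting brightness B-score within 2 library SDs, cut at about -5.5 in these data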
KCNQ2 pot – potentiators of rat KCNQ2 potassium channel. AID 2239. O88943. 310,000 tested, 0.54% active. B-score at 10 µM. CHO-K1 KCNQ2, FluxOR thallium flux fluorescence; stronger effect = higher value;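 active = fluorescence ratio B-score at least 3 SD of library B-scores, with initial fluorescence B-score within 3 of them, cut at about 5.3 in these data; same plate scores as AID 2156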;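 note: B-score of peak minus minimum over baseline fluorescence ratio after K+ and Tl+ stimulus; positive B-score means potentiation of KCNQ2 with more thallium influx and brighter signal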
An asterisk follows results filed as active; i = inactive; . = no result shown. Sampled rows, rich in hits. Any-hit rate of the full collection: about 1.6%.

SMILES	KCNQ2 inh	KCNQ2 pot
C/C=C/c1ccc(OCCN2CCc3ccccc3C2)c(OC)c1	i	.
O=C(OCC(=O)N(CCc1ccccc1)Cc1ccccc1)c1ccccc1NCCO	-6.48*	-6.48
Cc1ccc(NC(=O)CSc2nn(-c3ccc(Cl)cc3)c(=S)s2)cc1S(=O)(=O)N(C)C	-7.14*	-7.14
CCOc1ccc2[nH]c3nc(SCC(=O)NC4CC4)nnc3c2c1	i	0.94
O=C(c1cc(C(=O)NCCc2ccccc2)c(=O)n(CCc2ccccc2)c1)c1cc(Cl)ccc1O	-6.38*	-6.38
O=C(CCc1ccccc1)c1c(O)cc(O)cc1O	-8.23*	-8.23
COc1ccc(OC)c(NC(=S)N2CCN(Cc3ccccc3)CC2)c1	i	1
O=C1CN(c2nc(-c3cccnc3)nc3sc4c(c23)CCCC4)CCN1	-5.68*	-5.68
Cc1ccc(S(=O)(=O)N(Cc2ccc([N+](=O)[O-])cc2)C(=O)N2CCN(C)CC2)cc1	i	.
COc1cccc(NC(=O)Nc2cccs2)c1	i	2.37
CCN(CC)S(=O)(=O)c1cccc(-c2nnc(SCC#N)n2Cc2ccccc2)c1	-5.67*	-5.67
C[C@@H]1CC=C[C@H]2[C@H]1C(=O)N(Cc1ccccc1)[C@H]2c1ccc(-c2ccoc2)cc1F	-6.93*	-6.93
Cc1ccc(C(=O)Nc2ccc3c(c2)CCC3)cc1	i	0.92
Cc1ccc(/C=C/C(=O)N2CCN(c3ccc(F)cc3)CC2)o1	i	.
CC1=CC(C)(C)N2C(=O)C3(SCC(=O)N3c3ccc(F)cc3)c3cc(C)cc1c32 (stereo not given)	-6.04*	-6.04
COc1ccc(-c2noc(-c3ccccc3-c3ccccc3)n2)cc1	-6.56*	-6.56
O=C1CCc2cc(NS(=O)(=O)c3ccccc3)cc3c2N1CC3	i	0.21
CC(=O)N(C)c1nc(N)n(-c2ccccc2)n1	i	.
CC(Sc1ccccc1)C(=O)N1CCN(S(=O)(=O)c2cccc(Br)c2)CC1 (stereo not given)	i	.
Cc1ccc(-c2nc3cccnc3s2)cc1NS(=O)(=O)c1ccc2c(c1)CCCC2	-5.98*	-5.98
O=c1c2ccccc2nc(/C=C/c2ccccc2)n1CCCO	i	2.5
CSc1ccc(CN2CCCC(N3CCN(c4ccccc4)CC3)C2)cc1 (stereo not given)	i	.
Cn1nc(-c2ccccc2)c(C#N)c1Sc1cccc(Cl)c1	-8.14*	-8.14
COc1ccc(C(=O)CCS(=O)(=O)c2ccc(C)cc2)cc1	-6.39*	-6.39
COc1ccc(C(C(=O)NC2CCCCC2)N(Cc2ccco2)C(=O)c2ccccn2)c(OC)c1 (stereo not given)	i	1.36
SMILES	KCNQ2 inh	KCNQ2 pot
O=C(Oc1ccc(Br)cc1C(=O)/C=C/c1ccccc1F)c1ccco1	-7.16*	-7.16
CCCCN(C(=O)Cc1cccc(F)c1)c1c(N)n(CCC)c(=O)[nH]c1=O	i	.
COc1cccc(-c2nc(N3CCN(C)CC3)c3ccccc3n2)c1O	i	.
O=C(c1ccc2[nH]c(=O)c(=O)[nH]c2c1)N1CCc2ccccc21	i	0.45
CCC1CSC(=Nc2ccc(C)cc2)N1C(=O)CN1C(=O)NC2(CCCC2)C1=O (stereo not given)	i	.
OC(CNCc1cccc(Br)c1)c1ccccc1 (stereo not given)	i	0.38
Cc1ccc(S(=O)(=O)NC2c3cccc4cccc(c34)C2Sc2nncn2C)cc1 (stereo not given)	i	1.49
O=C(CSc1nc2ccc(Cl)cc2[nH]1)Nc1ccc2[nH]c(=O)[nH]c2c1	i	0.25
O=C(Nc1ccccc1)c1c2c(nc3ccccc13)CCCC2	-8.18*	-8.18
c1ccc(CSc2ccc(-c3ccccn3)nn2)nc1	i	0.06
COCCn1cnc2c(c1=O)c1nc3ccccc3nc1n2/N=C/c1cccc(OC)c1	i	.
CCOC(=O)C1=C(C)N(c2ccccc2)C(=O)/C1=C\c1ccco1	-5.96*	-5.96
Oc1cc2c(cc1CN1CCN(c3cccc(C(F)(F)F)c3)CC1)CCC2	-7.26*	-7.26
Clc1ccc(SCc2nc3ccccc3[nH]2)cc1	i	.
CCOc1ccc(N(CC(=O)Nc2ccc(C)c(Cl)c2)S(C)(=O)=O)cc1	i	.
CCc1nc(SCC(=O)NCCc2ccccc2)c2c(=O)n(C)c(=O)n(C)c2n1	i	0.86
COc1ccc(NC(=O)CS(=O)c2cccc(Cl)c2)cc1 (stereo not given)	i	0.8
COc1ccc(-n2c(=S)[nH]c3cc(C(=O)N4CCN(c5ccccc5)CC4)ccc3c2=O)c(OC)c1	i	0.1
CCC(C)(C)c1ccc(OCC(=O)Nc2ccncc2)cc1	i	.
Cc1cc(C)c2cc(C(c3nnnn3C3CCCC3)N3CCOCC3)c(=O)[nH]c2c1 (stereo not given)	-6.05*	-6.05
COc1ccccc1C(=O)NC(CCSC)C(=O)NCCCn1nc(C)cc1C (stereo not given)	i	1.03
CCc1ccc(-c2nc(NC(=S)NC(=O)c3cccs3)sc2C)cc1	i	1.69
Cc1cc(NC(=O)CCC(=O)N(c2ccccc2C)C(C(=O)NC2CCCC2)c2ccccc2)no1 (stereo not given)	i	1.37
CCN(Cc1ccccc1)C(=O)c1ccc(C(=O)N(CC)Cc2ccccc2)cc1	i	.
COc1ccccc1OCC(=O)NCCSCc1cccc(Cl)c1	-6.4*	-6.4
SMILES	KCNQ2 inh	KCNQ2 pot
O=S(=O)(NCCCN1CCOCC1)c1ccc(Cl)cc1	i	8.03*
CCOC(=O)N1CCC(N2CCCC(CO)(Cc3cccc(OC)c3)C2)CC1 (stereo not given)	i	.
O=C(/C=C/c1ccc2c(c1)OCO2)NCCSCc1ccc(Cl)cc1Cl	-7.77*	-7.77
CC(C)CCSc1nc(N2CCOCC2)c2c(c1C#N)CC(C)(C)OC2	-6.54*	-6.54
CCCc1ccc(OCc2ccc(C(=O)O)o2)c(OC)c1	i	0.16
Cc1ccccc1NC(=O)/C=C/c1ccc([N+](=O)[O-])s1	-5.73*	-5.73
CCCCSc1nc(C)cc(SCC(=O)N/N=C/c2cccc(OC)c2O)n1	i	6.35*
COc1ccnc(Oc2ccccc2)c1C(N)=O	i	.
CC12CCC(=O)N1C(C(=O)Nc1nc3ccc(S(C)(=O)=O)cc3s1)CS2 (stereo not given)	i	0.59
O=C(O)C1C2CCC(C2)C1C(=O)NCCc1ccccc1 (stereo not given)	i	0.01
CCOc1cc(N(CC)CC)ccc1/C=C(/C#N)c1nc2ccccc2[nH]1	-8.4*	-8.4
CCCCc1nc2ccccc2c(=O)n1NC(=O)c1c(O)c2c(n(CC(C)C)c1=O)CCCC2	i	.
Cc1cc(C(=O)N/N=C/C=C/c2cccc([N+](=O)[O-])c2)n[nH]1	i	0.44
CC(C)c1nc(SCC(=O)Nc2nccs2)c2ccccc2n1	i	0.11
Cc1cccc(CNC(=O)C(C)n2nc(C)c3c(C)n(-c4ccccc4)nc3c2=O)c1 (stereo not given)	i	0.56
CC1=CC(C)(C)[N+](C)(C)c2ccccc21	i	0.61
COC(=O)N1C/C=C\C(c2ccc(OC)cc2)N(Cc2ccc(F)cc2)C(=O)C1 (stereo not given)	i	1.29
Cc1oc(C(C)(C)C)cc1C(=O)N1CCN(C(c2ccccc2)c2ccccc2)CC1	i	.
CCc1ccc(CN2CCC(n3nccc3NC(=O)c3cccc(F)c3)CC2)cc1	i	1.36
COc1ccc(C(=O)NN/C(C)=C/C(=O)c2ccccc2)cc1	i	0.97
CC(=O)c1cc(Cl)ccc1OC(=O)c1ccco1	i	1.46
O=C(OCC(=O)c1c[nH]c2ccccc12)c1cccc(S(=O)(=O)N2CCCCCC2)c1	i	8.85*
C#CCN(C)Cc1ccccc1	i	.

Screening data: PubChem, Johns Hopkins Ion Channel Center
